Experimental data reported in PubChem BioAssay (EPA / NIEHS).
Active and inactive are the calls of the source. The calls were made as follows: active = hit-call score of the fitted dose curve at least 0.9, where 1 is the maximum; inactive = score below 0.9.

Experiment: APR_HepG2_StressKinase_72hr: Apredica 72-hour HepG2 Assay for Stress Kinase (AID 2282921)
Settings: HepG2 stress kinase (phospho-c-Jun) imaging, actives raise or lower the signal
Procedure: APR_HepG2_72hr is a cell-based, multiplexed-readout assay that uses HepG2, a human liver cell line, with measurements taken at 72 hours after chemical dosing in a 384-well plate.APR_HepG2_StressKinase_72hr is one of 10 assay component(s) measured or calculated from the APR_HepG2_72hr assay. It is designed to make measurements of enzyme activity, a form of enzyme reporter, as detected with fluorescence intensity signals by HCS Fluorescent Imaging technology.Data from the assay component APR_HepG2_StressKinase_72hr was analyzed into 1 assay endpoint. This assay endpoint, APR_HepG2_StressKinase_72hr, was analyzed with bidirectional fitting relative to DMSO as the negative control and baseline of activity. Using a type of enzyme reporter, measures of protein for gain or loss-of-signal activity can be used to understand the signaling at the pathway-level as they relate to the gene . Furthermore, this assay endpoint can be referred to as a primary readout, because this assay has produced multiple assay endpoints where this one serves a signaling function. To generalize the intended target to other relatable targets, this assay endpoint is annotated to the cell cycle intended target family, where the subfamily is stress response.
Cells were treated with dimethyl sulfoxide (DMSO) as a solvent control at a final concentration of 0.5% v/v or with compounds in DMSO with a resulting final DMSO concentration of 0.5% v/v. Compound treatment was done at concentrations of 0.39, 0.78, 1.56, 3.12, 6.24, 12.5, 25, 50, 100, and 200 uM in duplicate on each plate. Cells were treated with compounds for 1, 24, or 72 hr. Carbonyl […] m-chloro-phenylhydrazone (CCCP) and taxol were used as positive controls for mitochondrial function and cytoskeletal stability, respectively; DMSO served as the negative control for this experiment. Cells were fixed by the direct addition of 50 uL formaldehyde in Hank's Balanced Salt Solution (HBSS) to a final concentration of 3.7%. After incubation in the fixation medium for 30 min at room temperature (293-298 K), cells were rinsed twice with HBSS and treated with cell permeabilization buffer (16 uL of 0.5% Triton X-100) for 10 min at room temperature (293-298 K) before labeling. For mitochondrial membrane potential and mitochondrial measurements, pre-fixed cells were incubated with 50 uL of MitoTracker Red CMXRos (Invitrogen) at a concentration of 250 nM for 30 min before fixation. In the remaining cases, post-fixed cells were labeled by incubation with a multiplexed mixture of primary antibodies in HBSS for 60 min at room temperature (293-298 K) to detect immunoreactivity of c-Jun (1:500), phospho-histone H3 (1:100), phospho-histone H2A.x (1:200), p53 (1:400), alpha-tubulin (1:200) and Hoechst 33342 (2 ug/mL). Cells were labeled for multiplexed imaging on two separate plates: a) Hoechst 33342, MitoTracker Red, phospho-histone H3, and alpha-tubulin, and b) Hoechst 33342, phospho-histone H2A.x, and c-Jun. A final rinse with HBSS (50 uL) was performed before analysis. The primary and secondary antibodies for the proteins were phospho-histone H3 (rabbit anti-phospho-histone H3 and FITC-donkey anti-rabbit IgG), phospho-histone H2A.x (mouse anti-phospho-histone H2A.x and FITC-donkey anti-mouse IgG), c-Jun (rabbit anti-phospho-c-Jun and Cy3-donkey anti-rabbit IgG), p53 (sheep anti-p53 and Cy5-donkey anti-sheep IgG), alpha-tubulin (mouse anti-alpha-tubulin and Cy5-donkey anti-mouse IgG). These antibodies are available as the CellCiphr HepG2 assay kit (Millipore).Digital images of each well were captured using a Cellomics ArrayScan VTI (Thermo Scientific Cellomics) (0.8 NA objective, 0.63x optical coupler, and XF-93 filter set) at 20x magnification. The images were acquired using the autofocus feature of the ArrayScan instrument, which entails the following steps. First, the camera focuses on channel 1 (Hoechst 33342), where nuclei are identified. Second, a Z offset of 1 um is used for capturing mitochondria (MitoTracker Red). […]

With `O=C(c1ccccc1)c1ccccc1` as the molecule, how does the outcome read?
Its outcome is “inactive”.

With `Cc1[nH]nc2c1N=C(c1ccccc1Cl)c1cc([N+](=O)[O-])ccc1N2` as the molecule, how does the AC50 read?
Its AC50 is 11.7 µM (active).

Which AC50 does the source give for `O=C(CCCN1CCC(O)(c2ccc(Cl)cc2)CC1)c1ccc(F)cc1` here?
Its AC50 is 42.5 µM (active).

With `CCCCC=O` as the molecule, how does the outcome read?
The outcome was “inactive”.

With `N=C(N)c1ccc(OCCCCCOc2ccc(C(=N)N)cc2)cc1` as the molecule, how does the outcome read?
Its outcome is “inactive”.

Which outcome does the source give for `CS(=O)(=O)c1ccc([C@@H](CC2CCCC2)C(=O)Nc2cnccn2)cc1Cl` here?
The outcome was “inactive”.

For `CN(C)CCOC(c1ccccc1)c1ccccc1`, which outcome is on record?
Its outcome is “inactive”.

Which outcome does the source give for `CN(Cc1cnc2nc(N)nc(N)c2n1)c1ccc(C(=O)N[C@@H](CCC(=O)O)C(=O)O)cc1` here?
Its outcome is “inactive”.

With `CCCCc1oc2ccccc2c1C(=O)c1cc(I)c(OCCN(CC)CC)c(I)c1` as the molecule, how does the outcome read?
Its outcome is “inactive”.

For `OCC(CO)(CBr)CBr`, which outcome is on record?
Its outcome is “inactive”.

Which outcome does the source give for `CCCCCCCCCCCCCCC` here?
Its outcome is “inactive”.

With `CC(=O)Nc1ccc(O)cc1` as the molecule, how does the outcome read?
The outcome was “inactive”.

Which outcome does the source give for `CCCCCCCCCCCCOS(=O)(=O)O` here?
The outcome was “inactive”.

For `CCCCC(CC)C(=O)O` (centres undefined), which outcome is on record?
The outcome was “inactive”.
